IL-1B inflam inh – inflammasome signaling inhibition, IL-1 beta readout; 4.7% of 360,000 active; THP-1 LPS/ATP IL-1B secretion, AlphaLISA, 16 h; active compounds read low; activity change, % at 57.5 µM; in the data active = activity change below about -50%; inconclusive = mostly about -30% to -49%
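THP-1 cells pretreated 1 hr with compounds (up to 57.5 uM final), then stimulated with LPS (250 ng/mL final) plus ATP (1.25 mM final); secreted IL-1B measured by AlphaLISA after 16 hr, decreased signal indicating inhibition.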
HT1080 IDH1KD tx – toxicity to HT-1080 IDH1 knockdown cells (counter line); AID 686971; HT-1080 IDH1 knockdown viability, ATP luminescence, 48 h; Potency, µM (doses to about 46.1 µM), hits mostly cytotoxic; 2% of 360,000 active
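% activity derives from luminescence (CellTiter-Glo), normalised to DMSO and no-cell wells. HT-1080-IDH1KD cells, 750/well, had 48 h compound exposure at 37 °C.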
HT1080-NT tox – kills 2HG-producing HT-1080-NT fibrosarcoma cells; HT-1080-NT fibrosarcoma viability, CellTiter-Glo ATP luminescence, 48 h; Potency, µM (top dose mostly 46.1 µM), usual class: cytotoxic; 1.6% of 360,000 active; AID 686970;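 also: NT is the 2HG producing partner of a matched IDH1 knockdown line; nearly all actives have a fitted effect of over 55% in size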
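Fibrosarcoma NT cells, 750 per well in 5% FBS RPMI, were exposed to compound for 48 hours. Viability: CellTiter-Glo luminescence.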
DT40 TDP1 CPT – growth inhibition of DT40 Tdp1-/-;hTDP1 cells with camptothecin (screen for TDP1 inhibitors). chicken DT40 Tdp1-/-;hTDP1 cells + 20 nM CPT, ATP luminescence, 48 h. Potency, µM (series often up to 46.2 µM), usual class: inhibitors. 12% of 420,000 active; also: nearly all actives have a fitted effect of over 55% in size
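Cell growth measured by CellTiter-Glo luminescence after a minimum 48 h, 37 C compound exposure with 20 nM CPT in Tdp1-knockout DT40 cells stably expressing hTDP1, seeded 400/well; qHTS titration format.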
DT40 TDP1 no CPT – qHTS for Inhibitors of human tyrosyl-DNA phosphodiesterase 1 (TDP1): qHTS in cells in absence of CPT. 15% of 420,000 active. Potency, µM (titrated, usually from 46.2 µM), most hits filed as inhibitors. AID 686978, 2013. DT40 Tdp1-/- hTDP1 cells, no CPT, ATP luminescence, 48 h; also: nearly all actives have a fitted effect of over 55% in size
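Compound effects on proliferation are scored in DT40 Tdp1-/-;hTDP1 cells in the absence of CPT. ATP levels (CellTiter-Glo luminescence) are recorded after a ≥48 hr, 37 °C incubation.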
Numbers stand for hits; - = inactive; ? = inconclusive; . = not tested or not shown; [ ] = another dose, or the depositor's remark. The list is not random: actives were taken first. Their share in the collection is about 19%. Unless noted, calls follow the shape of the dose curve; as a rule, active = well fitted curve in the direction sought with a large enough effect; inconclusive = small, poorly fitted or top-dose-only effect, or another doubt; inactive = no such curve, though single readings can be large; an effect the other way counts as inactive or inconclusive.

SMILES | IL-1B inflam inh | HT1080 IDH1KD tx | HT1080-NT tox | DT40 TDP1 CPT | DT40 TDP1 no CPT
Cc1ccccc1CS(=O)(=O)c1nnc([C@H](Cc2ccccc2)NC(=O)OC(C)(C)C)o1 | ? | 1.8µM | 5µM | 0.65µM | 2.1µM
O=C(Nc1cc(Cl)ccc1O)c1cc(-c2ccc3c(c2)OCO3)on1 | . | . | . | - | -
Cc1ccc(CN2CCN(/N=C/c3ccc(C(F)(F)F)cc3)CC2)cc1 | - | - | - | ? | ?
Cc1ccc(-c2nc3scc(CCNS(=O)(=O)c4ccc(F)c(C)c4)n3n2)cc1 | . | . | . | ? | 20.6µM
CC(/C=C/c1ccc(O)cc1)=N/O | - | - | - | 15µM | 21µM
COCc1c(C(=O)N2CCN(C)CC2)cnn1-c1ncc2c(n1)-c1ccccc1CCC2 | . | . | . | -[9.04 µM] | -
O=C(COC(=O)c1ccc(O)cc1)Nc1ccc2c(c1)OCO2 | - | - | - | ? | 12µM
COC(=O)c1[nH]c2ccc(C)cc2c1NC(=O)CN1CCN(C(=O)c2ccccc2)CC1 | - | - | - | ? | ?
C/C(=N\Nc1ccc([N+](=O)[O-])cc1)c1ccc(O)cc1 | -61 | ? | ? | ? | ?
CCc1noc(C)c1C(=O)OC(C)C(=O)Nc1ccccc1OC (stereo unspecified) | - | - | - | - | -
CSc1nnc(CNC(=O)c2c(-c3ccccc3)noc2C)n1-c1ccc(F)cc1 | . | . | . | - | -
C=CCNC(=S)N(C1CCCCC1)C1CCCCC1 | - | - | - | ? | 23µM
O=C(CN1CCOCC1)N/N=C/c1ccc(-c2cccc(Cl)c2Cl)o1 | - | - | ? | - | -
CCc1nc2c(OCc3ccc(F)cc3)cccn2c1N(C)C(=O)COc1ccccc1 | - | ? | ? | 21µM | ?
CCN(CC)c1ccc(CNc2nc3ccccc3n2CCN2CCCCC2)cc1 | -104.7 | ? | 16.4µM | 4.61µM | ?
COc1ccc(C)cc1Nc1nc(N)c2ccccc2n1 | -93 | ? | ? | ? | ?
CCOc1ccc(Sc2cc(C(=O)NCc3ccc(F)cc3)c3ccccc3n2)cc1 | . | . | . | - | ?
COc1ccc(CCNc2c(N)n(Cc3ccccc3)c(=O)[nH]c2=O)cc1OC | -55.4 | - | - | - | ?
CCN(CC)CCNC(=O)c1cc2c(s1)-c1ccccc1SC2 | - | ? | ? | 23µM | 16µM
COc1ccc(N(CC(=O)NCc2ccccc2)C(=O)Cn2nnc(-c3ccccc3F)n2)cc1OC | - | - | - | - | -
C[N+]1(CC(=O)c2ccc(Cl)c(Cl)c2)CCOCC1 | . | . | . | - | -
Cc1ccc(/C=N/NC(=O)Cc2c[nH]c3ccccc23)c(C)c1 | ? | ? | ? | - | ?
CC(C)Cn1nc(NC(=O)c2cccc(Cl)c2)c2cc3ccccc3nc21 | . | . | . | 15µM | 8.2µM
Cc1cc(N2CCOCC2)nc2ccc(NC(=O)CCC(=O)N3CCN(c4ccccc4)CC3)cc12 | - | - | - | ? | ?
CN(C(=O)c1cccc(NC(=O)Cc2ccc([N+](=O)[O-])cc2)c1)C1CC1 | - | - | - | - | ?
SMILES | IL-1B inflam inh | HT1080 IDH1KD tx | HT1080-NT tox | DT40 TDP1 CPT | DT40 TDP1 no CPT
O=C(O)CC/C(=N\Nc1ccc(S(=O)(=O)N2CCCC2)cc1[N+](=O)[O-])c1cccs1 | - | 33µM | ? | - | -
CCOCCCNC(=S)NCCCNc1nc2c(C)c(C)ccc2cc1C#N | -95 | ? | ? | ? | ?
O=c1[nH]c(NCCCO)nc2c1C1(CCCC1)Cc1ccccc1-2 | ? | ? | - | ? | ?
O=C(C(c1ccccc1)c1ccccc1)N1CCC(c2nc(-c3ccccc3Cl)no2)CC1 | - | -[9.24 µM] | ? | 23µM | ?
CC(OC(=O)Cc1n[nH]c(=O)c2ccccc12)C(=O)Nc1ccc(F)cc1 (stereo unspecified) | - | - | - | ? | -
CCCc1nc2c(=O)n(C)c(=O)nc-2n(C)n1 | -105.6 | 2.06µM | 3.66µM | 1.64µM | 1.16µM
